In the library only some 21% were active in any assay of this set; here they are far more common.
Shiga toxin inh: A qHTS for Small Molecule Inhibitors of Shiga Toxin | Vero cells, Shiga toxin protein synthesis inhibition reporter | inhibition, % at 38.7 µM | actives 9.2% (n = 290,000) | AID 2315, 2010; in the data active = inhibition mostly above about 28%, no sharp cut-off; inactive = mostly below about 43%; also: 0% is about no effect
Pf growth 48h: Primary qHTS for delayed death inhibitors of the malarial parasite plastid, 48 hour incubation | AID 504832, 2011 | P. falciparum luciferase growth in erythrocytes, 48 h | Potency, µM (highest dose often 28.7 µM), without a hit: at the top dose activity change, negative = inhibition, actives largely listed as inhibitors | actives 5.9% (n = 310,000); also: potency is read from the fitted curve at half-maximal effect; % is scaled to controls: 0 for no effect and ±100 for the full control effect
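Parasite viability was followed by luminescence of a genomically integrated firefly luciferase. Cultures held 0.1% parasitemia at 2% hematocrit (final), incubated under 5% CO2 at 37 C.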
NS1 function inh: qHTS Assay for Inhibitors of Influenza NS1 Protein Function. Potency, µM (titrated, usually from 46.1 µM), without a hit: at the highest dose activity, positive = more growth. actives 0.4% (n = 270,000); calls by dose curve; also: potency is read from the fitted curve at half-maximal effect; actives are rising curves; nearly all actives have a fitted effect of over 50% in size
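A cell-based growth assay was used: compounds that relieve NS1-induced slow growth of budding yeast raise OD600. Assay medium was yeast nitrogen base with ammonium sulphate and -URA supplement, pH 6.0, with 2% galactose.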
Pf growth 96h: Primary qHTS for delayed death inhibitors of the malarial parasite plastid, 96 hour incubation; P. falciparum luciferase reporter growth, 96 h; Potency, µM (doses to about 28.7 µM), for the others: at the top dose activity change, negative = inhibition, most hits filed as inhibitors; actives 6.9% (n = 320,000); AID 504834, 2011; also: potency is read from the fitted curve at half-maximal effect; % is scaled to controls: 0 for no effect and ±100 for the full control effect
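P. falciparum expressing integrated firefly luciferase grown in erythrocytes (2% hematocrit, 0.05% parasitemia final) with compounds for 96 hours at 37 C, 5% CO2. Growth inhibition read as loss of luminescence after adding luciferase detection reagent.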
Cycloheximide cs: Cycloheximide Counterscreen for Small Molecule Inhibitors of Shiga Toxin. cell reporter, cycloheximide protein synthesis inhibition counterscreen. max response, %. actives 12% (n = 300,000); in the data active = max response mostly above about 13%, no sharp cut-off; inactive = mostly below about 14%; also: read at 38.3 µM for the half of the compounds with a filed dose; 0% is about no effect
SARS PLpro yeast: qHTS of Yeast-based Assay for SARS-CoV PLP. S. cerevisiae expressing SARS-CoV PLpro, growth rescue. Potency, µM (top dose mostly 32.9 µM), for the others: top-dose activity, positive = growth rescue, usual class: activators. actives 0.19% (n = 330,000). AID 485353, 2010; calls by dose curve; also: potency is read from the fitted curve at half-maximal effect; 0% is about no effect; nearly all actives have a fitted effect of over 55% in size
Numbers without * were called inactive; [ ] = another dose, or the depositor's remark. Unless noted, calls follow the shape of the dose curve; as a rule, active = well fitted inhibition curve with a large enough effect; inconclusive = small, poorly fitted or top-dose-only effect, or another doubt; inactive = no such curve, though single readings can be large or run the other way.

For Cc1cc(C)n(S(=O)(=O)c2ccc(Cl)c(Cl)c2Cl)n1 the results were Shiga toxin inh -7.0, Pf growth 48h -10.0%, NS1 function inh -42.4%, Pf growth 96h inconclusive, Cycloheximide cs -3.3 and SARS PLpro yeast -9.6%.
COc1ccc(OC)c(-c2csc(NC(=O)Cc3ccc(OC)c(OC)c3)n2)c1 was read as Shiga toxin inh -5.5, Pf growth 48h -7.9%, NS1 function inh 12.6%, Pf growth 96h -18.7%, Cycloheximide cs -3.8 and SARS PLpro yeast -1.1%.
For O=C1c2ccccc2CC1Sc1nnc(-c2ccccn2)o1 (stereo not drawn) the results were Shiga toxin inh 74.7*, Pf growth 48h inconclusive, NS1 function inh -11.2%, Pf growth 96h 13.1µM*, Cycloheximide cs 16.9* and SARS PLpro yeast 3.5%.
`COc1ccccc1NC(=O)COc1ccc(Br)cc1CNCCCN1CCOCC1` gave Shiga toxin inh 23.1, Pf growth 48h inconclusive, NS1 function inh 2.5%, Pf growth 96h 1.5%, Cycloheximide cs 11.0 and SARS PLpro yeast -0.9%.
`O=C(CCl)N(c1ccccc1)c1ccccc1` gave Shiga toxin inh -21.9, Pf growth 48h 1.65µM*, NS1 function inh 2.3%, Pf growth 96h 4.15µM*, Cycloheximide cs -5.0 and SARS PLpro yeast 0.1%.
`Cc1cc(C(=O)N/N=C/c2c[nH]c3ccccc23)c(C)o1` gave Shiga toxin inh 25.6, Pf growth 48h 54.1%, NS1 function inh -10.0%, Pf growth 96h 3.5%, Cycloheximide cs 27.2* and SARS PLpro yeast 14.1%.
For Cc1ccc2c(C)nc(NC3=NCN(CCc4ccccc4)CN3)nc2c1 the results were Shiga toxin inh -13.0, Pf growth 48h 2.62µM*, NS1 function inh -7.2%, Pf growth 96h 239.5%, Cycloheximide cs -5.3 and SARS PLpro yeast 0.0%.
Screening O=C(Nc1nnc(S(=O)(=O)N2CCOCC2)s1)c1ccccc1 returned Shiga toxin inh 21.8, Pf growth 48h 2.7%, NS1 function inh 0.9%, Pf growth 96h 5.0%, Cycloheximide cs 10.5* and SARS PLpro yeast 5.8%.
For CCc1ccc(NC(=O)C(=O)N/N=C(\C)CC(=O)Nc2ccccn2)cc1 the results were Shiga toxin inh 47.8*, Pf growth 48h 77.4%, NS1 function inh inconclusive, Pf growth 96h inconclusive, Cycloheximide cs 35.5* and SARS PLpro yeast -0.3%.
`CC(C)C(=O)Nc1cccc(-c2cn3ccsc3n2)c1` gave Shiga toxin inh 14.6, Pf growth 48h 44.6%, NS1 function inh -3.2%, Pf growth 96h 6.4%, Cycloheximide cs 14.9 and SARS PLpro yeast 0.0%.
For Cc1c(OCc2ccccc2)c(=O)ccn1Cc1ccc(F)cc1 the results were Shiga toxin inh -3.5, Pf growth 48h inconclusive, Pf growth 96h 2.33µM*, Cycloheximide cs -2.5 and SARS PLpro yeast -4.2%.
COc1ccccc1CCNC(=O)C(=O)NCC1OCCCN1S(=O)(=O)c1cc(C)ccc1C (stereo not drawn) was read as Shiga toxin inh -2.3, Pf growth 48h inconclusive, NS1 function inh -26.8%, Pf growth 96h inconclusive, Cycloheximide cs -2.1 and SARS PLpro yeast -5.3%.
Cc1ccc(COc2ccc(CNCCCN3CCCCCC3=O)cc2)cc1 was read as Shiga toxin inh 70.2*, Pf growth 48h inconclusive, NS1 function inh -8.3%, Pf growth 96h 0.2%, Cycloheximide cs 25.7* and SARS PLpro yeast 1.9%.
Nc1ccc(-n2cnc3cc([N+](=O)[O-])ccc32)cc1 was read as Shiga toxin inh 97.1*, Pf growth 48h 54.2%, NS1 function inh -0.5%, Pf growth 96h 33.9%, Cycloheximide cs 18.0* and SARS PLpro yeast 2.4%.
Screening O=C(Nc1ccc(Cl)c(Cl)c1)Nc1ccccc1O returned Shiga toxin inh 91.0*, Pf growth 48h 138.3%, NS1 function inh -136.3%, Pf growth 96h 69.1%, Cycloheximide cs 56.9* and SARS PLpro yeast -30.2%.
Screening Cc1cccc(-n2cc(CN3CCN(c4ccccn4)CC3)c(-c3cccc(F)c3)n2)c1 returned Shiga toxin inh 1.5, Pf growth 48h inconclusive, NS1 function inh 0.7%, Pf growth 96h inconclusive, Cycloheximide cs -2.8 and SARS PLpro yeast -2.2%.
For COC(=O)[C@@]1(Cc2ccc(F)cc2)[C@H]2c3cc(C(=O)N(C)C)n(Cc4ccccn4)c3C[C@H]2CN1C(=O)c1ccccc1 the results were Shiga toxin inh 8.8, Pf growth 48h 3.29µM*, NS1 function inh -17.2%, Pf growth 96h 2.94µM*, Cycloheximide cs -5.4 and SARS PLpro yeast -17.0%.
Screening Nc1nc(N)c2nc(-c3ccccc3)c(N)nc2n1 returned Shiga toxin inh -17.0, Pf growth 48h 1.69µM*, NS1 function inh inconclusive, Pf growth 96h 3.79µM*, Cycloheximide cs -3.9 and SARS PLpro yeast -3.1%.
CC(=O)c1sc(NC(=O)c2c(F)cccc2F)nc1C was read as Shiga toxin inh -7.2, Pf growth 48h 50.9%, NS1 function inh inconclusive, Cycloheximide cs 8.5 and SARS PLpro yeast -3.7%.
Screening Nc1ccccc1SSc1ccccc1N returned Shiga toxin inh 127.5*, Pf growth 48h inconclusive, NS1 function inh -116.3%, Pf growth 96h inconclusive, Cycloheximide cs 69.0* and SARS PLpro yeast -24.5%.
Screening CC(C)COc1ccc(C(=O)Nc2ccccc2[N+](=O)[O-])cc1 returned Shiga toxin inh active, Pf growth 48h 120.4%, NS1 function inh -8.6%, Pf growth 96h 10.4µM*, Cycloheximide cs 53.2* and SARS PLpro yeast -24.7%.
CCc1ccc2oc(=O)cc(CN3CCN(Cc4ccccc4)CC3)c2c1 was read as Shiga toxin inh 5.8, Pf growth 48h inconclusive, NS1 function inh 5.0%, Pf growth 96h inconclusive, Cycloheximide cs -4.1 and SARS PLpro yeast -2.3%.
CSc1ccccc1C(=O)C1CCCN(C(=O)CCc2cccnc2)C1 (stereo not drawn) was read as Shiga toxin inh 50.1, Pf growth 48h 113.2%, NS1 function inh 2.5%, Pf growth 96h inconclusive, Cycloheximide cs 24.3* and SARS PLpro yeast 0.4%.
For COc1ccc(C2Nc3ccccc3C(=O)N2Cc2ccccc2)cc1CN1CCOCC1 (stereo not drawn) the results were Shiga toxin inh -9.8, Pf growth 48h 8.28µM*, NS1 function inh 3.1%, Pf growth 96h 13.1µM*, Cycloheximide cs -1.3 and SARS PLpro yeast 0.3%.
`Cc1ccc[n+](CC(=O)c2ccccc2)c1` gave Shiga toxin inh 15.3, Pf growth 48h 18.3%, NS1 function inh 17.6%, Pf growth 96h -10.3%, Cycloheximide cs 4.1 and SARS PLpro yeast 2.1%.
For COc1cc2ccccc2cc1C(=O)NC1CCC(C)CC1 (stereo not drawn) the results were SARS PLpro yeast -7.0%.
`CCOc1cc(C(=S)N2CCOCC2)ccc1OS(=O)(=O)c1ccccc1[N+](=O)[O-]` gave Shiga toxin inh 27.5, Pf growth 48h inconclusive, NS1 function inh 34.2%, Pf growth 96h 5.86µM*, Cycloheximide cs 15.8 and SARS PLpro yeast -14.4%.

Screening results as filed in PubChem BioAssay.
